From PubChem BioAssay
FGF22 binding: FGF22 (human) thermal shift binding. recombinant FGF22 thermal shift, SYPRO orange fluorescence; percent of sucrose octasulfate shift, DMSO zero. 1.5% of 340,000 active. AID 651658. activity (Tm shift, normalised), % at 9.99 µM. Q9HCT0;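 active = mean Tm shift, scaled 0 neutral to 100 positive control, at about 1.3% or above, every replicate too, limit read from the data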
ERAP1 inh: ERAP1 (human) enzyme inhibition | recombinant ERAP1, Leu-AMC fluorescence, 60 min | Q9NZ08 | inhibition, % at 10.7 µM | 0.15% of 340,000 active;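 active = mean replicate inhibition of at least 30%, or all replicates individually reaching that 30% level; inactive = mean below 30% and not every replicate reaching it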;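 note: 0% = neutral control wells and 100% = L-leucinethiol positive control wells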
Target sequence (Q9NZ08 whole entry, looked up): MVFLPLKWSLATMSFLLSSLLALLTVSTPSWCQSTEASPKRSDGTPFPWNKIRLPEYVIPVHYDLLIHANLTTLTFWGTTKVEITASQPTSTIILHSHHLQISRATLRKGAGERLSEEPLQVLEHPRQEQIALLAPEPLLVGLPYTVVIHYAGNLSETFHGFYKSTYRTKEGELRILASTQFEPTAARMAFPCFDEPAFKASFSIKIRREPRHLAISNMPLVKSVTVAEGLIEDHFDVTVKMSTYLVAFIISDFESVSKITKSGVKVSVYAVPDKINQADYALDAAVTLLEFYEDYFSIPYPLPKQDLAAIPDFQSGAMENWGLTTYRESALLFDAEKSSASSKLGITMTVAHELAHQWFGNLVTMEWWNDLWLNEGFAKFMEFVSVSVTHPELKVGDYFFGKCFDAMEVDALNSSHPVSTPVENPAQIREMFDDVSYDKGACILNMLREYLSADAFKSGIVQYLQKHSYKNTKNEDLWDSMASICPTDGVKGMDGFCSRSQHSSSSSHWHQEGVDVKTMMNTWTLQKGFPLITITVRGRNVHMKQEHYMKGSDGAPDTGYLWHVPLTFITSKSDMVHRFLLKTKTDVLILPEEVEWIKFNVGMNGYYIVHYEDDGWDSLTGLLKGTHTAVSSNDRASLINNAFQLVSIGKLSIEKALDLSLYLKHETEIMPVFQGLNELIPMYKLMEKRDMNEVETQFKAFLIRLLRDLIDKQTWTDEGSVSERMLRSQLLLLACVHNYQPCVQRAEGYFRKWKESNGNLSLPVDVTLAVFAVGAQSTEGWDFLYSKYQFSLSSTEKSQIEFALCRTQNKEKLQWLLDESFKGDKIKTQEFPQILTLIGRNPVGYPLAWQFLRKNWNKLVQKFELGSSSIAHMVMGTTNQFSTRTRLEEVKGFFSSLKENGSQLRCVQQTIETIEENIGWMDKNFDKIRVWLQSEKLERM
CASP6 VEID inh: inhibitors of human caspase-6; P55212; purified caspase-6, Z-VEID-R110 cleavage fluorescence; inhibition, % at 12.5 µM; 0.53% of 350,000 active;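 active = mean inhibition across replicates at least about 35%, with every replicate also reaching that limit, limit read from the data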;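 note: 0% = median of neutral control wells and 100% = no fluorescence left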
SIRT5 block: sirtuin-5 (human) deacylase inhibition; Q9NXA8; Purified SirT5, succinyl-peptide AMC, trypsin-coupled fluorescence; inhibition, % at 15 µM; 1.1% of 330,000 active; AID 652115; in the data active = inhibition above about 15%
* marks the source's active call; other numbers are inactive results; x = not tested or not shown. This is a sample that favours compounds with a hit; in the whole collection about 3.1% have one here.

SMILES | FGF22 binding | ERAP1 inh | CASP6 VEID inh | SIRT5 block
C[C@@H]1CN([C@@H](C)CO)S(=O)(=O)c2ccc(C3=CCCC3)cc2O[C@H]1CN(C)C(=O)Nc1ccc2c(c1)OCO2 | 0 | -2 | -3 | 10
O=C(CCN1C(=O)/C(=C/c2ccccc2)SC1=S)NC1CCS(=O)(=O)C1 (stereo not given) | 0 | 0 | -2 | -6
C[C@H]1CN([C@@H](C)CO)C(=O)c2cc(NC(=O)Nc3ccccc3)ccc2O[C@H]1CN(C)C(=O)Nc1ccc(C(F)(F)F)cc1 | 0 | 3 | -1 | 8
Cc1ccc(S(=O)(=O)N(CC(=O)Nc2ccccc2C(=O)O)c2cccc(Cl)c2C)cc1 | x | -3 | 47* | -9
Cc1cc(C)n(-c2ncnc3ccccc23)n1 | 43* | 3 | -1 | -3
Cc1ccc(S(=O)(=O)N(C)C[C@H]2OCCCC[C@@H](C)Oc3ccc(NS(=O)(=O)c4ccccc4)cc3C(=O)N([C@@H](C)CO)C[C@@H]2C)cc1 | 1 | 3 | -1 | 19*
O=C(OCc1cn([C@@H]2C[C@H](c3ccccc3)N(Cc3cccs3)C[C@H]2O)nn1)c1ccccc1 | 44* | 1 | 3 | x
C/C(=N\NC(=O)COc1ccc(C(C)(C)C)cc1)c1ccc(N2CCOCC2)cc1 | 44* | 1 | -2 | -1
Cc1ccc(C)c(N2N=C(C(=O)OCc3nnc(-c4ccccc4Br)o3)CCC2=O)c1 | 0 | -2 | 61* | x
COc1ccc(C(=O)Nc2ccc(C(=O)NCCc3ccccc3)cc2)cc1 | 44* | 0 | -4 | -5
CC=Cc1ccc2n(c1=O)C[C@@H]1[C@@H](CO)[C@H](C(=O)N3CCN(C)CC3)N(Cc3ccccc3OC)[C@H]21 (mixture of isomers) | 0 | 1 | 1 | -2
CC(=O)N(C)C[C@@H]1Oc2ncc(C#Cc3ccccc3)cc2C(=O)N([C@H](C)CO)C[C@H]1C | 0 | 0 | -1 | 4
CS(=O)(=O)N(CC(=O)N1CCCCC1)Cc1ccccc1 | 0 | -2 | 0 | 17*
Cc1ccc(S(=O)(=O)NC(CC(=O)OCc2ccccc2)C(=O)OCc2ccccc2)cc1 (stereo not given) | 30* | 0 | -1 | -1
O=C(NNC(=O)c1cccs1)c1cccc(F)c1 | 0 | -2 | -5 | -5
Cc1cccc(Cl)c1NC(=O)NCCCN1CCCCC1C (stereo not given) | 0 | -6 | -13 | 23*
Cc1cc(C)cc(NC(=O)Cn2nnc(C(=O)NCc3ccc(F)cc3)c2N)c1 | 0 | -2 | -1 | 16*
Cc1ccc(S(=O)(=O)N(C)C[C@@H]2OCCCC[C@H](C)Oc3ccc(NS(=O)(=O)c4cccs4)cc3C(=O)N([C@@H](C)CO)C[C@H]2C)cc1 | 0 | -1 | -2 | 7
CN1c2ccc(-c3cccc(C#N)c3)cc2[C@H]2[C@H](CCN2S(=O)(=O)c2ccccc2F)[C@H]1CO | 0 | 4 | 0 | -19
Cc1cc2ccccc2nc1SCC(=O)NC1CCCC1 | 43* | 4 | 3 | 1
COc1ccc2c3c(n(C)c2c1)[C@@H](CO)N(Cc1ccccc1F)CC31CCN(C(=O)C2CCCC2)CC1 | -1 | 0 | 0 | 3
C=C(C)CNC(=O)CCc1nnc(Cc2cccc(C(F)(F)F)c2)o1 | 43* | -2 | 0 | -4
O=C(O)C1C2C=CC(C2)C1C(=O)NCc1cccs1 (stereo not given) | 0 | 8 | 45* | -4
Cc1ccccc1-c1ccc([C@H]2[C@@H](CO)N3CCCCN(C(=O)Nc4ccc(F)cc4)C[C@H]23)cc1 | -1 | -1 | 2 | -1
C[C@@H]1CCCCO[C@H](CN(C)S(=O)(=O)c2ccc(Cl)cc2)[C@H](C)CN([C@H](C)CO)C(=O)c2cc(NC(=O)Cc3ccccc3)ccc2O1 | 0 | 2 | 3 | 9
SMILES | FGF22 binding | ERAP1 inh | CASP6 VEID inh | SIRT5 block
C[C@@H]1CN([C@H](C)CO)C(=O)Cc2cc(NC(=O)C3CCCCC3)ccc2O[C@@H]1CN(C)Cc1ccc(-c2ccccc2)cc1 | 0 | 1 | -3 | 102*
CC(C)(C)c1ccc(NC(=O)Nc2ccc(F)cc2)cc1 | 43* | 4 | 0 | 1
Cc1cccc(-n2c(C)nc3cc(C(=O)NCC4CCCO4)ccc32)c1 (stereo not given) | 0 | -5 | 0 | -5
CCN1C(=O)C(CC(=O)Nc2ccc(F)cc2)N(CCc2ccc(OC)cc2)C1=S (stereo not given) | 44* | 4 | 6 | 0
CCc1cc(=O)oc2cc(C)cc(OC(C)C(=O)NCCCN3CCCC3=O)c12 (stereo not given) | 1 | 1 | 2 | -1
COc1ccc(C(=O)NCC(=O)OCc2ccccc2F)cc1 | 42 | 0 | 2 | 32*
CC(O)CNCc1ccc(Cl)cc1Cl (stereo not given) | 45* | -1 | 1 | -1
O=[N+]([O-])c1ccc(Cl)c(S(=O)(=O)Nc2ccc(-c3ccc(N4CCOCC4)nn3)cc2)c1 | 0 | -1 | -3 | 8
Cc1c(-n2c(SCC(=O)NC(C)C(C)C)nc3ccccc3c2=O)c(=O)n(-c2ccccc2)n1C (stereo not given) | 43* | -1 | -1 | -1
COc1ccc(S(=O)(=O)N(C)C[C@H]2OCCCC[C@@H](C)Oc3ccc(NC(=O)Nc4ccc(F)cc4)cc3C(=O)N([C@@H](C)CO)C[C@@H]2C)cc1 | 1 | 2 | -2 | 16*
CCOc1cc(/C=C2/C(=N)N3N=C(C)SC3=NC2=O)ccc1OS(=O)(=O)c1ccc(C)cc1 | 0 | 6 | 12 | -2
COc1ccc(NC(=O)N2CCCCN3[C@H](C2)[C@@H](c2ccc(C4=CCCC4)cc2)[C@@H]3CO)cc1 | 1 | 6 | -2 | 5
CC(C)(O)c1cn([C@@H]2C[C@@H]3O[C@@H](CO)CC[C@@H]3O[C@@H]2CCc2ccc(-c3ccncc3)cc2)nn1 | x | -1 | 52* | 1
C[C@@H]1CN([C@@H](C)CO)C(=O)c2cccc(NS(C)(=O)=O)c2O[C@H]1CN(C)C(=O)NC1CCCCC1 | 0 | -1 | 4 | -4
C[C@@H]1CN([C@H](C)CO)C(=O)Cc2cc(NC(=O)C3CC3)ccc2O[C@@H]1CN(C)C(=O)Nc1ccccc1 | 0 | 0 | 0 | 0
CCCNC(=O)N(C)C[C@H]1Oc2cc(C#CC(C)C)ccc2S(=O)(=O)N([C@H](C)CO)C[C@H]1C | 0 | -3 | 5 | 2
O=C(Nc1ccc2c(c1)OCO2)C1Cc2c(-c3ccc4c(c3)OCO4)ccnc2O1 (stereo not given) | 0 | -3 | 65* | x
CCCC(=O)n1nc(-c2cccnc2)nc1NCc1ccc(OC)cc1 | 0 | -3 | 39* | x
O=C(NC1CCCCC1)N1CC2(C1)[C@H](c1ccccc1)[C@H](CO)N2CC1CCCC1 | 0 | 0 | -2 | 1
C[C@@H]1CN([C@@H](C)CO)C(=O)c2cc(NC(=O)Cn3cnnn3)ccc2O[C@@H]1CN(C)CC1CCCCC1 | 0 | 0 | -6 | -4
Cc1noc(C)c1S(=O)(=O)Nc1ccc2c(c1)CC(=O)N([C@@H](C)CO)C[C@@H](C)[C@H](CN(C)Cc1ccncc1)O2 | 0 | 4 | -9 | -3
CCOC(=O)N1C2=NC(C(=O)OC)=C(C(=O)OC)[C@@H]3Nc4ccccc4[C@]23C[C@H]1C(=O)OC | 1 | -2 | -1 | x
C[C@H](CO)N1C[C@H](C)[C@@H](CN(C)C)Oc2cc(-c3ccccc3)ccc2S1(=O)=O | 0 | 2 | -3 | -1
Cc1c(C(=O)OCC(=O)N(CC(C)C)c2c(N)n(Cc3ccccc3)c(=O)[nH]c2=O)oc2ccccc12 | 0 | 0 | 46* | 4
